# Results taken from PubChem BioAssay (NCI).
# About 83,000 compounds went through this panel and 20% of them were active in at least one assay; those are over-represented in the sample as a whole.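 The test compound was applied at a single concentration to cells in 96-well plates for 48 hours, and percent growth was recorded.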 Unmarked numbers belong to inactive results. Calls of active or inactive are those of the source. The calls were made as follows: active = growth percent below 10; inactive = the rest.
# Tested on: HL-60(TB) leukemia
# Assay: NCI-60 one-dose screen, 48 h (100 = growth as untreated, 0 = no growth, -100 = all killed)
# Conditions: 10 µM unless noted
row,SMILES,growth
1,CC1=C(C)C(=O)C(Nc2ccc(C)cc2)=C(Br)C1=O,68.6%
2,C#Cc1ccc(C(=O)NCc2ccc(/C=C/C(=O)c3nccn3C)cc2)cc1,0.695% (active)
3,O=C1c2c(c3c4cc(O)ccc4oc3c3[nH]c4ccccc4c23)C(=O)N1O,9.22% (active)
4,C=C=COc1cccc(/C(N)=N/C(N)=N/c2nc3ccccc3s2)c1,97.8%
5,COc1cc(-c2nc3ccc(-c4nnc(SCC(=O)Nc5ccc(C(=O)/C=C/c6ccc(Cl)cc6)cc5)o4)cc3[nH]2)cc(OC)c1OC,92.5%
6,CCN1C(=O)N(CC)C2C1NN=C1SC(c3ccccc3)=CC(=O)N12 (centres undefined),-2.48% (active)
7,CN1CCc2c(sc3ncnc(N/N=C/c4ccc(Cl)c(Cl)c4)c23)C1,-58.2% (active)
8,CC(=O)Nc1cc(F)cc(-c2ccc3[nH]cc(-c4ccccc4)c3n2)c1,7.81% (active)
9,Nc1nc(N)c2c(n1)NC(c1ccccc1)CC(c1ccc(Nc3nc(NCCO)nc(Nc4ccc(Cl)cc4)n3)cc1)=N2 (centres undefined),2.55% (active)
10,Cc1ccc(/C(N)=N/C(N)=N/c2nc3ccccc3s2)cc1,81.6%
11,C#CCOc1ccc(/C=N/Nc2nc(-c3cc(Cl)ccc3Cl)cs2)cc1,91%
12,Cc1ccc(C(=O)NN2C(=O)/C(=C/C=C/c3ccco3)SC2=S)cc1,30.4%
13,CCc1cc(O)ccc1Nc1cc(-c2ccc(-n3cccn3)cc2)[nH]n1,58.6%
14,COc1cc(/C=N/n2cnc3oc(-c4ccccc4)cc3c2=N)cc(CN2CCOCC2)c1O,88.9%
15,C/C(=N\NC(=O)Nc1ccccc1)c1nnn(-c2ccc([N+](=O)[O-])cc2)c1C,98.9%
16,Nc1cc(C(=O)N/N=C\c2ccc(OC(F)F)c(OC3CCCC3)c2)nn1CC(O)c1ccccc1 (centres undefined),91.3%
17,CC1=C(C)C(=O)C(Nc2cccc(C(=O)OC(C)(C)C)c2)=C(Cl)C1=O,68%
18,C#C[C@]1(O)CC[C@H]2[C@@H]3CC=C4c5sc(-c6ccc(F)cn6)nc5CC[C@]4(C)[C@H]3CC[C@@]21C,8.65% (active)
19,COc1cc(-c2ccc3ncnc(NCc4ccccc4)c3c2)cnc1OC,66%
20,CN(C)CCNc1ccc2ncc(C#Cc3cncc(C(=O)Nc4ccc(CN5CCN(C)CC5)c(C(F)(F)F)c4)c3)n2n1,-32.1% (active)
21,Nc1cc(F)ccc1NC(=O)c1ccc(NC(=O)C/C=C/c2cccnc2)cc1,13.4%
22,CCn1c2ccccc2c2cc(-n3nncc3-c3ccccc3)ccc21,3.73% (active)
23,O=C(Nc1ccc(Cl)c(C(F)(F)F)c1)Nc1ccc2c(ccn2C(=O)c2cccc(F)c2)c1,24.7%
24,CCCCCc1ccc(S(=O)(=O)Nc2cccc(-c3csc(NC(=O)CN4CCN(CCO)CC4)n3)c2)cc1,66.3%
25,CN1CCN(c2ccc(C(=O)/C=C/c3ccc(Cl)c(C(F)(F)F)c3)cc2)CC1,-22.6% (active)
26,CS(=O)(=O)Nc1cc(-c2ccc3ncc(C#N)c(NCc4cccc(F)c4)c3c2)cnc1Cl,4.11% (active)
27,O=C(CN1C(=O)S/C(=C\c2ccccc2)C1=O)Nc1ccc(C(=O)/C=C/c2cc3ccccc3nc2Cl)cc1,80.2%
28,CCN1C(=O)N(CC)C2SC(N/N=C/c3ccc(OC)cc3)=NC21 (centres undefined),-16.6% (active)
29,CN(C)c1ccc(/C=N/Nc2nc(N/N=C/c3ccc(N(C)C)cc3)nc(N3CCOCC3)n2)cc1,96.7%
